Screening results as filed in PubChem BioAssay.
The list is not random: actives were taken first. Their share in the collection is about 2%.
GC-A act: GC-A (human) enzyme activation | HEK293 GC-A cells, cGMP TR-FRET, EC30 ANP; 0% at EC30 ANP, 100% saturating ANP | P16066 | 0.14% of 370,000 active | activation, % at 10 µM; in the data active = activation above about 40%
PfG6PD inh: PfG6PD (Plasmodium falciparum) enzyme inhibition | inhibition, % at 20 µM | AID 504690 | PfGluPho enzyme, NADPH resazurin-diaphorase fluorescence | 0.78% of 350,000 active;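 active = inhibition reaching at least a set limit at 20 µM in the primary screen, cut at about 59% in these data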;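 also: 0% = DMSO wells with substrate and 100% = DMSO wells lacking glucose-6-phosphate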
NPR2 activator: GC-B (human) receptor activation. P20594. activation, % at 10 µM. AID 1920062. HEK293-GC-B cells, CNP EC30, cGMP TR-FRET; 0% at EC30 CNP, 100% saturating CNP. 0.11% of 370,000 active;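 active = activation at 10 µM reaching about 35% in either raw or pattern-adjusted values, limit read from the data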
Neddyl block: cullin neddylation inhibition. P61081+Q13564. TR-FRET cullin neddylation, biochemical. inhibition, % at 25 µM. 0.58% of 360,000 active; in the data active = inhibition above about 36%
A3A deaminase: blocks human APOBEC3A ssDNA deamination; P31941; inhibition, % at 20 µM; 0.41% of 330,000 active; recombinant A3A, FAM/TAMRA ssDNA deamination fluorescence;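 active = at least 40% inhibition at 20 µM here, with at most 30% in a related deaminase screen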;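 also: plate controls were A3A with DMSO for no effect and wells lacking A3A enzyme for full effect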
A3G deaminase: blocks human APOBEC3G single-stranded DNA deamination. 0.28% of 330,000 active. AID 493012. inhibition, % at 20 µM. recombinant A3G, ssDNA deamination FAM/TAMRA fluorescence;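 active = inhibition of at least 40% at 20 µM, with no more than 30% in the related APOBEC3A deaminase screen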;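 also: plate controls were DMSO wells with A3G for no effect and wells lacking A3G enzyme for full effect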
Starred values were filed as active, the others as inactive; nt = no result shown.

SMILES | GC-A act | PfG6PD inh | NPR2 activator | Neddyl block | A3A deaminase | A3G deaminase
Cc1cccc(-c2cc3nc4c(c(N5CCCC(O)C5)n3n2)CCC4)c1 (configuration not stated) | 3.2 | 30.8 | -1.8 | 50.5* | -1.9 | -4.1
Cc1ccc(S(=O)(=O)Nc2nc3ccccc3nc2NCC2CCCO2)c(C)c1 (configuration not stated) | 2.4 | -24.2 | -3.8 | 47.3* | 0.7 | -3.2
COC(=O)C1=C(C)N(Cc2ccccc2C(F)(F)F)C(=NCc2ccc(OC)cc2)NC1c1ccccc1C(F)(F)F (configuration not stated) | -0.1 | nt | -3.2 | nt | nt | nt
COc1ccc(C(=O)NC(=S)NNC(=O)c2ccccc2C)cc1 | 1.1 | -13.7 | 2.1 | 41.1* | -4.9 | -2.6
COc1cc(CNCc2ccco2)ccc1OCc1ccccc1 | -14.6 | -0.6 | -7.5 | -2.5 | 13.2 | -2.2
O=C(CSc1nnc(-c2cccc(Cl)c2)n1Cc1ccco1)c1ccc(F)cc1 | 1.5 | nt | 9.3 | nt | nt | nt
CC(c1ccccc1)c1nnc(NC(=O)c2ccc3c(c2)OCO3)s1 (configuration not stated) | 1.7 | 21.7 | 6.8 | -13.7 | -0.2 | 3.6
CC(=O)Sc1nc(-c2ccccc2)[nH]c1S(=O)(=O)c1ccc(C)cc1 | nt | 64.6* | nt | nt | 4.2 | -14.8
Cc1ccc(C(=O)CCS(=O)(=O)c2ccc(Br)cc2)cc1 | 45.5* | 11.2 | -5.1 | -27.6 | -1.2 | -1.9
CCN(C(=O)Nc1cccc(Cl)c1)c1ccccc1 | -42.7 | -1.3 | -28.6 | 1.4 | -6.5 | -7.9
COc1ccc(CNC(=S)Nc2cc(OC)ccc2OC)cc1 | 40.2* | 1.2 | 3.4 | 4.7 | -2.6 | -1.5
CN1CCN(C(=O)c2ccc3nc(-c4ccccc4)c(-c4ccccc4)nc3c2)CC1 | -54.9 | -18.6 | -17.1 | 55.4* | 0.7 | -5.0
CCc1c(C)c(C#N)c2nc3ccccc3n2c1NCCOC | -1.5 | -10.4 | 5.3 | 40.7* | -3.4 | -2.6
COc1ccc(CC2CCN(c3ncnc4sccc34)CC2)cc1 | -1.3 | nt | -0.1 | nt | nt | nt
O=C1C=C(Nc2ccccc2O)c2ccccc2C1=O | nt | -4.8 | nt | -139.0 | 2.3 | 0.6
CCC(NC(=O)C1CCCN(c2ncccn2)C1)c1ccccc1 (configuration not stated) | 4.1 | nt | 0.7 | nt | nt | nt
COc1ccc(-n2c(SCC(=O)Nc3cc(C)c(NC(=O)c4ccccc4)cc3OC)nnc2-c2ccccc2F)cc1 | -2.9 | nt | 0.3 | nt | nt | nt
CCC[C@H]1[C@@H](NC(=O)C#Cc2ccccc2)CC[C@@]23CCCN2C(=O)CCC[C@@H]13 | -2.2 | nt | -1.4 | nt | nt | nt
Oc1cccc(Nc2ncnc3c2oc2ccccc23)c1 | -0.9 | 20.2 | 0.1 | 47.6* | 0.4 | -8.4
COc1cc(/C=C/c2cc(C(=O)O)c3ccccc3n2)ccc1OC(F)F | 1.6 | 4.7 | 0.8 | 40.2* | 3.3 | -2.9
COCC(=O)N[C@@H]1C[C@@H]2O[C@H](CO)CC[C@@H]2O[C@@H]1CCc1ccc(-c2ccccc2)cc1 | 7.3 | nt | 5.8 | nt | nt | nt
COc1ccc(C(C(=O)NC2CCCC2)N(C(=O)c2snc(C(N)=O)c2N)c2ccccc2OC)cc1OC (configuration not stated) | -25.6 | 4.1 | -9.1 | 41.5* | -2.5 | -4.3
CSc1ccccc1NC(=S)N/N=C/c1cccn1Cc1cccc(C)c1 | -2.1 | 8.3 | 5.5 | 3.8 | -0.9 | -3.5
O=c1c2cc3cc(Cl)ccc3nc2ncn1CCc1c[nH]c2ccccc12 | -6.2 | nt | -11.4 | nt | nt | nt
CCCN1CCN(C(c2cc3cc(OCC)ccc3[nH]c2=O)c2nnnn2C2CCCCC2)CC1 (configuration not stated) | 1.1 | 3.8 | 5.7 | 45.2* | 3.6 | -4.6
SMILES | GC-A act | PfG6PD inh | NPR2 activator | Neddyl block | A3A deaminase | A3G deaminase
CC1CCCC2(C1)NC(=S)N(c1ccccc1)N2 (configuration not stated) | -0.3 | 3.2 | -1.9 | -0.2 | -4.9 | 38.6
COc1ccc(CCN2CC(O)=C(c3nc4ccccc4c(=O)[nH]3)C2=N)cc1OC | 70.3* | 7.0 | -1.5 | 38.1 | -0.4 | -0.5
CC(=O)N1CCC2(CC1)C/C(=N\NC(=S)Nc1ccccc1C)c1cc(O)ccc1O2 | 0.1 | 42.3 | 2.2 | nt | 0.1 | 0.1
Cc1[nH]n(-c2ccccc2)c(=O)c1/C=N/NC(=O)c1ccc(O)cc1O | nt | 9.7 | nt | 60.9* | 0.7 | -3.0
CN(CCOC(=O)c1cc2ccccc2o1)C1CN(Cc2cn(Cc3cccc(F)c3)nn2)S(=O)(=O)C1 (configuration not stated) | -2.4 | nt | -2.5 | nt | nt | nt
Cc1nc(N2CCC(C)CC2)c2c(C)c(C(=O)Nc3cccc(C(F)(F)F)c3)sc2n1 | -0.7 | 8.4 | -2.7 | -72.5 | 0.1 | -6.1
CSc1ccccc1OCc1cc(C(=O)N[C@H]2CCCCNC2=O)no1 | 62.1* | 4.0 | 1.6 | 6.0 | -4.2 | -7.3
C=CCNc1nnnc2c1sc1nc(N3CCOCC3)c3c(c12)CCCC3 | 50.0* | 0.6 | 58.4* | 5.2 | -4.2 | -6.1
CCOC(=O)[C@]12CCCCC/C=C\1N(Cc1ccc(OC)cc1)C(=O)[C@H]2CC(=O)N1CCCC1 | 2.8 | nt | -2.3 | nt | nt | nt
S=C(Nc1cccc(Cl)c1)Nc1cccc2cnccc12 | nt | 95.4* | nt | -24.8 | nt | nt
O=C(CCc1ccccc1-c1ccccc1CCNC(=O)COCc1ccccc1)NCc1ccccc1 | -11.9 | nt | 2.3 | nt | nt | nt
COc1cc(NC(=O)c2ccccc2)c(C)cc1NC(=O)CSc1nnc(-c2ccccc2F)n1-c1ccc(C)cc1 | -5.3 | nt | -3.5 | nt | nt | nt
COC(=O)C1CN(C2CCCC2)CCS(=O)(=O)N1Cc1cn(Cc2ccc(F)cc2)nn1 (configuration not stated) | -1.7 | nt | 2.2 | nt | nt | nt
CC(=O)OC[C@H]1O[C@@H](Oc2cc(O)cc3oc(-c4ccc(O)cc4)cc(=O)c23)[C@H](O[C@@H]2O[C@@H](C)[C@H](O)[C@@H](O)[C@H]2O)[C@@H](O)[C@@H]1O | 2.5 | 0.0 | 1.8 | 37.0* | 0.6 | 9.5
CC(C)Oc1ccc(C(=O)N/N=C/c2ccc(-c3ccc(S(=O)(=O)Nc4ncccn4)cc3)o2)cc1 | 1.2 | -41.5 | 11.3 | 48.3* | 11.2 | 5.8
Cc1ccc(CNC(=O)CS(=O)Cc2nc(-c3ccccc3C)oc2C)cc1 (configuration not stated) | 1.9 | 12.1 | 110.5* | -5.0 | 5.2 | 5.6
COc1ccc(NC(=O)CSc2ncnc3c2nnn3-c2ccc(F)cc2)c(OC)c1 | 2.0 | 5.3 | 0.7 | -6.2 | 2.2 | 1.1
CN(C)S(=O)(=O)c1cccc(NC(=O)c2cc3c(=O)n4ccccc4nc3s2)c1 | 9.0 | -7.7 | 7.6 | 61.4* | -0.3 | 0.3
CCOC(=O)c1c(NC(=O)c2ccccc2C(=O)O)sc2c1CCCC2 | -1.8 | -25.3 | -4.5 | 20.9 | 1.6 | -0.4
Clc1ccc(-c2nc(-c3ccncc3)no2)c(Cl)c1 | 46.1* | 2.0 | -9.4 | -16.3 | -3.4 | -5.5
CN(C)c1nc(OCc2ccccc2)c2ncc(=O)[nH]c2n1 | 0.9 | -2.6 | -6.7 | 44.4* | 5.7 | -3.8
CC(C)Cn1nc(NC(=O)c2ccco2)c2cc3ccccc3nc21 | -1.2 | 14.2 | -1.0 | 45.6* | -6.2 | -10.3
CC(C)CNc1cccc2c1S(=O)(=O)N(Cc1cn(Cc3cccc(F)c3)nn1)Cc1ccccc1O2 | 0.5 | nt | 2.9 | nt | nt | nt
Cc1nn(C)cc1NC(=O)c1cc2nc(-c3ccco3)cc(C(F)(F)F)n2n1 | -2.5 | 2.1 | 7.9 | 12.8 | -0.3 | -3.6
Cc1cccc(S(=O)(=O)Nc2nc3ccccc3nc2NCC2CCCO2)c1 (configuration not stated) | 2.0 | -22.7 | 4.7 | 28.4 | -1.2 | -4.7
